Results reported in PubChem BioAssay (Tox21).
Inconclusive results are not listed. Where a call stands in place of a potency, no number is given. Active and inactive are the calls of the source. Calls follow the shape of the full dose curve.

Target: Beta-2 adrenergic receptor (Homo sapiens) (UniProt P07550)
Assay: Adrenergic beta2 receptor (ADRB2) small molecule agonists, cell-based qHTS assay (AID 1963593);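 also: CHO cells stably overexpressing human ADRB2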
In short: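 CHO cells stably over-expressing ADRB2 were plated overnight at 37C, then dosed with compounds plus a stimulation mix containing 100uM IBMX and 25uM Ro-20-1724 for 0.5hr at room temperature. cAMP was measured by HTRF competition, 1hr.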

Sequence of Beta-2 adrenergic receptor (Homo sapiens) (P07550 whole entry, looked up): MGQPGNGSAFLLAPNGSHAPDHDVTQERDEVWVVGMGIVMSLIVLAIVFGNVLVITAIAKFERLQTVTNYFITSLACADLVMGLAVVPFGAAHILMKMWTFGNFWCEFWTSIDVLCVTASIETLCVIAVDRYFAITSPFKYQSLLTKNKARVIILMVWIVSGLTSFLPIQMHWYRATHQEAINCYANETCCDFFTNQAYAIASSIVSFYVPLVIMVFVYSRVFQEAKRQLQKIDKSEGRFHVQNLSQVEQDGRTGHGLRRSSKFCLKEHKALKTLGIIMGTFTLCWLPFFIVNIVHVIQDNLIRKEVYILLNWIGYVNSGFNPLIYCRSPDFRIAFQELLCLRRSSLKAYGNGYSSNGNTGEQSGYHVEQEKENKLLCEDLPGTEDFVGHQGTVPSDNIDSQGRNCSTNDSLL

Structure (SMILES) | Potency
c1ccc(CNc2ncnc3nc[nH]c23)cc1 | inactive
Oc1ccc(Cl)c2cccnc12 | inactive
CCOC(=O)CCC(=O)OCC | inactive
CCC(C)c1nccnc1OC (configuration not stated) | inactive
Cc1ccc2cccnc2c1 | inactive
CCCCCCOC(=O)C(C)C | inactive
O=C(O)c1cccc(C(=O)O)c1C(=O)O | inactive
CC(C)(Oc1ccc(Cl)cc1)C(=O)OCCCOC(=O)C(C)(C)Oc1ccc(Cl)cc1 | inactive
C=C(C)C(=O)OCC(O)CO (configuration not stated) | inactive
Cc1c(Cl)cccc1[N+](=O)[O-] | inactive
CCCC(C)C(=O)OCC (configuration not stated) | inactive
O=[N+]([O-])c1ccc(CO)cc1 | inactive
